Key:
[1] = tested on: Vero E6 infected with SARS-CoV-2; assay: morphology score (similarity to uninfected cells); higher = more like uninfected cells; details: 24 h
[2] = tested on: Vero E6 infected with SARS-CoV-2; assay: SARS-CoV-2 infection rate relative to infected DMSO; higher = more infection, active = 60 or less; details: 24 h

| Structure (SMILES) | morphology score [1] | SARS-CoV-2 infection rate [2] |
| --- | --- | --- |
| CNc1cc2c(Nc3cccc(Br)c3)ncnc2cn1 (10 µM) | -0.276 | 112% (inactive) |
| c1cnc2cc3c(cc2n1)[C@@H]1CNC[C@H]3C1 [varenicline] (10 µM) | -0.0409 | 101% (inactive) |
| O=C(O)[C@H]1CC[C@H](c2cc3cccnc3c(-c3cccc(F)c3)n2)CC1 (10 µM) | 0.315 | 103% (inactive) |
| COc1ccc2cccc(N3CCN(CCNC(=O)c4ccc(F)cc4)CC3)c2c1 (10 µM) | 0.241 | 103% (inactive) |
| CC(C)(N)C(=O)N[C@H](COCc1ccccc1)C(=O)N1CCC2(CC1)CN(S(C)(=O)=O)c1ccccc12 [ibutamoren] (10 µM) | -0.0834 | 108% (inactive) |
| O=c1[nH]c2ccccc2n1C1CCN(CCOc2ccccc2)CC1 [oxiperomide] (0.833333 µM) | -0.0147 | 104% (inactive) |
| CC1(C)CCC2=C(O1)c1ccccc1C(=O)C2=O [beta-lapachone] (10 µM) | 0.361 | 78.5% (inactive) |
| O=C(Nc1nc(-c2cc(Cl)cs2)c(N2CCN(C3CCCCC3)CC2)s1)c1cnc(N2CCC(C(=O)O)CC2)c(Cl)c1 [avatrombopag] (10 µM) | 0.0997 | 100% (inactive) |
| Cc1[nH]c(/C=C2\C(=O)Nc3ccc(S(=O)(=O)N(C)c4cccc(Cl)c4)cc32)c(C)c1C(=O)N1CCN(C)CC1 (10 µM) | 0.493 | 104% (inactive) |
| Cc1nc(Nc2cnn(C3CCNCC3)c2)nc2c1N(C)C(=O)c1cc3ccccc3cc1N2C (0.833333 µM) | 0.143 | 104% (inactive) |

From the supplement of paper PMC13380429
